About 2,000 (36%) of roughly 5,500 compounds were called active. Not shown: some 18% with an inconclusive outcome. Cut-off read from the data, not from the text of the source: active = normalized growth mostly below about 0.91 (no sharp cut-off); inconclusive = no clear call, values can overlap the other calls; inactive = mostly above about 0.92. The list shows a part of the results.
Assay: chemical genetic growth profiling, strain panel (AID 1159580);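 note: tested at 20 µM; growth read once vehicle control cultures reached saturation at 30 °C; 1 = growth at the plate median or of vehicle wells; lower values mean less growth of the strain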
Details: growth OD

Measured: normalized growth

CC(=O)c1ccc(N2C(=O)CSCC2=O)cc1
inactive: S. cerevisiae deletion strains, locus YAL013W, strain DEP1, hits give low values 0.999 | S. cerevisiae deletion strains, locus YBR229C, strain ROT2, hits give low values 0.999 | S. cerevisiae deletion strains, locus YDL101C, strain DUN1, hits give low values 1.01 | S. cerevisiae deletion strains, locus YDL134C, strain PPH21, hits give low values 0.977 | S. cerevisiae deletion strains, locus YDR150W, strain NUM1, hits give low values 0.984 | S. cerevisiae deletion strains, locus YEL061C, strain CIN8, hits give low values 1.02 | S. cerevisiae deletion strains, locus YGR078C, strain PAC10, hits give low values 1 | S. cerevisiae deletion strains, locus YGR229C, strain SMI1, hits give low values 0.972 | S. cerevisiae deletion strains, locus YHR030C, strain SLT2, hits give low values 1.02 | S. cerevisiae deletion strains, locus YHR087W, strain rtc3, hits give low values 1 | S. cerevisiae deletion strains, locus YJR043C, strain POL32, hits give low values 0.991 | S. cerevisiae deletion strains, locus YJR075W, strain HOC1, hits give low values 1.02 | S. cerevisiae deletion strains, locus YLR039C, strain RIC1, hits give low values 0.962 | S. cerevisiae deletion strains, locus YLR058C, strain SHM2 (second series), hits give low values 0.999 | S. cerevisiae deletion strains, locus YLR085C, strain ARP6, hits give low values 1.04 | S. cerevisiae deletion strains, locus YLR262C, strain YPT6, hits give low values 0.912 | S. cerevisiae deletion strains, locus YML094W, strain GIM5, hits give low values 1.03 | S. cerevisiae deletion strains, locus YMR219W, strain ESC1, hits give low values 0.994 | S. cerevisiae deletion strains, locus YMR263W, strain SAP30, hits give low values 0.999 | S. cerevisiae deletion strains, locus YMR307W, strain GAS1, hits give low values 1.11 | S. cerevisiae deletion strains, locus YNL153C, strain GIM3, hits give low values 1.01 | S. cerevisiae deletion strains, locus YNL298W, strain CLA4 (second series), hits give low values 0.992 | S. cerevisiae deletion strains, locus YNL322C, strain KRE1, hits give low values 0.988 | S. cerevisiae deletion strains, locus YNR030W, strain Alg12, hits give low values 0.996 | S. cerevisiae deletion strains, locus YPL055C, strain LGE1, hits give low values 1.02 | S. cerevisiae deletion strains, locus YPL241C, strain CIN2, hits give low values 0.983 | S. cerevisiae deletion strains, locus YPR135W, strain CTF4, hits give low values 0.99 | S. cerevisiae strains, strain wild type, hits give low values 0.97

From PubChem BioAssay AID1159580 (chemical genetic matrix, 2015)
